Bioassay records: PubChem BioAssay, National Center for Advancing Translational Sciences (NCATS)
Most compounds without a hit are left out; they make up all but 2.6% or so of the library.
SKOV3 invasion = Primary qHTS assay for Inhibitors of ovarian cancer metastasis using an organotypic tumor microenvironment (TME) model | SKOV3ip1-GFP adhesion/invasion on 3D omental model, fluorescence | Potency, µM (titrated, usually from 45.8 µM), without a hit: top-dose activity change, negative = inhibition, hits mostly inhibitors | 46,000 tested, 0.1% active;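 note: potency is the fitted concentration of half-maximal effect; plate controls were DMSO wells for no effect and tomatine positive control wells for full effect; nearly all actives have a fitted effect of over 65% in size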
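qHTS, 4-pt dose (0.36-46 umol/L); SKOV3ip1-GFP, 1,200 cells/well, no FBS; primary omental fibroblast/mesothelial co-culture 48 h pre-grown; 2 h RT + 16 h 37 C; PBS wash, 4% PFA; GFP count 488/509 nm.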
GALC G270D act = A Novel Cell-Based Assay to Identify Small Molecules for B -Galactocerebrosidase | P54803 | 145M-Twi-hGALC-G270D cells (Twitcher mouse brain line with human GALC G270D), HMU-beta-Gal fluorescence, 48 h | Potency, µM (series often up to 57.5 µM), most hits filed as activators | 45,000 tested, 0.1% active; note: potency is the fitted concentration of half-maximal effect; 0% is about no effect; nearly all actives have a fitted effect of over 65% in size
Target sequence (P54803 whole entry G286D): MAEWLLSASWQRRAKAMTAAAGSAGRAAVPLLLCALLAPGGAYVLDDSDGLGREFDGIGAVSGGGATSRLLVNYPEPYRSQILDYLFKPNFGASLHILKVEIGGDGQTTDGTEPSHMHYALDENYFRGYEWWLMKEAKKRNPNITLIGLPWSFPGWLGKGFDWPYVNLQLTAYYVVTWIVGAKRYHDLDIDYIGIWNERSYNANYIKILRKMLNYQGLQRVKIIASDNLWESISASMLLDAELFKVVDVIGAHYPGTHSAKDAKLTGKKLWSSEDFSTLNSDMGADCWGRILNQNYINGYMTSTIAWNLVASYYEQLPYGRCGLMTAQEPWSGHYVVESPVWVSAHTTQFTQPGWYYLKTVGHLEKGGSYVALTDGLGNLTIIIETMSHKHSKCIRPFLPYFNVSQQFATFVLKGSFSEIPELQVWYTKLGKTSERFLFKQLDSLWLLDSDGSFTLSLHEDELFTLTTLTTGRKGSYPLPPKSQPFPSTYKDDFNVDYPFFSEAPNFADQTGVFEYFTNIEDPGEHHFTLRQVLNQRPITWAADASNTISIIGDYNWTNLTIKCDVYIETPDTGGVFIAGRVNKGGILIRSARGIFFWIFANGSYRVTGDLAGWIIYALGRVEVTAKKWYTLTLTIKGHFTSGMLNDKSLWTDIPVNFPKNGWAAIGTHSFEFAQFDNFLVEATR
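Fluorescence readout: HMU-β-gal cleavage by mutant GALC (0.1 mM final, citrate/phosphate pH 5.2 with 1 mg/mL taurocholate), stopped with carbonate/bicarbonate plus Triton X-100. Cells: murine Twitcher 145M-Twi expressing human G270D GALC; qHTS for activators.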
pS6 MEF inh = Acumen qHTS Assay for Inhibitors of the mTORC1 Signaling Pathway in MEF (Tsc2-/-, p53-/-) Cells: Sytravon. Tsc2-/- p53-/- MEF, phospho-rpS6 immunofluorescence/PI, 24 h. Potency, µM (highest dose often 38.3 µM), for the others: at the top dose activity change, negative = inhibition, actives largely listed as inhibitors. 44,000 tested, 0.78% active. AID 493208, 2011;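 note: potency is the fitted concentration of half-maximal effect; plate controls were DMSO for no effect and rapamycin for full effect; nearly all actives have a fitted effect of over 50% in size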
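Immunofluorescence of rpS6 phosphorylation in Tsc2-/-, p53-/- MEFs after 24 h compound exposure, normalized to propidium iodide signal. Activity is expressed as % positive cells, thresholded with 7.5 nM rapamycin.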
S16 viability = Cell viability qHTS assay in S16 Pmp22-F2sN cells. 43,000 tested, 0.48% active. Potency, µM (series often up to 57.5 µM), for inactives: at the highest dose activity change, negative = cytotoxicity, hits mostly cytotoxic. AID 1508642, 2021. S16 Pmp22-F2sN Schwann cells viability, CellTiter-Glo, 24 h; note: potency is the fitted concentration of half-maximal effect; % is set by controls: 0 for no effect and ±100 for the full control effect; nearly all actives have a fitted effect of over 65% in size
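Used to flag compounds lowering reporter output through toxicity, this quantitative HTS measures ATP-based CellTiter-Glo luminescence in S16 Pmp22-F2sN Schwann cells after 24 h compound exposure at 37C.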
PMP22 txn = Cell-based coincidence reporter assay to measure PMP22 gene transcription in S16 Pmp22-F2sN cells - Primary screen; AID 1508649, 2021; Potency, µM (series often up to 57.5 µM), for inactives: at the top dose activity change, negative = inhibition, hits mostly inhibitors; 43,000 tested, 2% active; S16 Pmp22-F2sN Schwann cells (luciferase reporters placed in the Pmp22 gene), FLuc/NLuc coincidence luminescence, 24 h; active = clear falling dose curves in both reporters; inconclusive = both reporters move, but less clearly or upward; inactive = either reporter flat; the % is the NLuc reporter signal; note: potency is the fitted concentration of half-maximal effect; % is set by controls: 0 for no effect and ±100 for the full control effect
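S16 Schwann cells carrying FLuc/NLuc coincidence reporter in the Pmp22 3' UTR treated with compound 24 h at 37C; FLuc then NLuc luminescence read sequentially by dual-luciferase reagents.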
NLuc saturating = Biochemical NLuc saturation counterscreen for small molecule modulators of PMP22 gene expression - Nano-Glo assay | Secreted NLuc enzyme (filtered S16 cell medium), Nano-Glo luminescence | 690 tested, 4% active | shares compounds with PMP22 txn | Potency, µM (titrated, usually from 57.5 µM), for the others: top-dose activity change, negative = inhibition, hits mostly inhibitors | AID 1508638, 2021; note: potency is the fitted concentration of half-maximal effect; % is set by controls: 0 for no effect and ±100 for the full control effect
NLuc Km ctr = Biochemical coelenterazine-based NLuc counterscreen for small molecule modulators of PMP22 gene expression - Km assay. shares compounds with PMP22 txn. secreted NLuc enzyme, coelenterazine luminescence, Km conditions. Potency, µM (top dose mostly 57.5 µM), for the others: top-dose activity change, negative = inhibition, most hits filed as inhibitors. 690 tested, 5% active. AID 1508639, 2021; note: potency is the fitted concentration of half-maximal effect; % is set by controls: 0 for no effect and ±100 for the full control effect
FLuc ctr PMP22 = Biochemical FLuc counterscreen for small molecule modulators of PMP22 gene expression; 690 tested, under 10 active; Potency, µM (highest dose often 57.5 µM), without a hit: at the top dose activity, negative = inhibition, actives largely listed as inhibitors; shares compounds with PMP22 txn; AID 1508640, 2021; purified P. pyralis FLuc, luminescence, 10 min; note: % of control where 0% means no effect
S16 F2sN tox cnf = Cell viability qHTS assay in S16 Pmp22-F2sN cells - Confirmatory screen. Potency, µM (highest dose often 57.5 µM), for the others: at the highest dose activity change, negative = viability loss, hits mostly cytotoxic. shares compounds with PMP22 txn. S16 Schwann cells viability, CellTiter-Glo ATP luminescence, 24 h. 690 tested, 7% active; note: potency is the fitted concentration of half-maximal effect; % is set by controls: 0 for no effect and ±100 for the full control effect
PMP22 txn cnf = Cell-based coincidence reporter assay to measure PMP22 gene transcription in S16 Pmp22-F2sN cells - Confirmatory screen. shares compounds with PMP22 txn. S16 Schwann cells Pmp22-F2sN, dual luciferase, 24 h. Potency, µM (doses to about 57.5 µM), for inactives: at the top dose activity change, negative = inhibition, most hits filed as inhibitors. 690 tested, 22% active; active = clear falling dose curves in both reporters; inconclusive = both reporters move, but less clearly or upward; inactive = either reporter flat; the % is the FLuc reporter signal; note: potency is the fitted concentration of half-maximal effect
* marks the source's active call; other numbers are inactive results; i = inactive; ? = inconclusive; . = no result given. Unless noted, calls come from the whole dose curve; as a rule, active = well fitted curve in the direction sought with a large enough effect; inconclusive = small, poorly fitted or top-dose-only effect, or another doubt; inactive = no such curve, though single readings can be large; an effect the other way counts as inactive or inconclusive.

SMILES	SKOV3 invasion	GALC G270D act	pS6 MEF inh	S16 viability	PMP22 txn	NLuc saturating	NLuc Km ctr	FLuc ctr PMP22	S16 F2sN tox cnf	PMP22 txn cnf
Fc1ccc(Nc2c(-c3ccccn3)nc3ccc(Cl)cn23)cc1	7.0%	i	-3.0%	-0.9%	1.6%	.	.	.	.	.
COC(=O)[C@H]1[C@H]2C[C@@H]3c4[nH]c5cc(OC)ccc5c4CCN3C[C@H]2C[C@@H](OC(=O)/C=C/c2ccc(O)c(OC)c2)[C@@H]1OC	.	i	.	.	.	.	.	.	.	.
C[C@@H]1CCO[C@H]2Cn3cc(C(=O)NCc4ccc(F)cc4F)c(=O)c(O)c3C(=O)N12	0.5%	.	.	.	.	.	.	.	.	.
CC(C)c1onc(-c2c(Cl)cccc2Cl)c1COc1ccc(C=Cc2cccc(C(=O)O)c2)c(Cl)c1	25.7%	.	.	.	.	.	.	.	.	.
O=C(Nc1ccc(F)cc1Cl)C1CCN(c2ncnc3c2nc2n3CCCCC2)CC1	1.6%	i	-3.2%	-24.7%	17µM*	-18.7%	7.7%	-14.2%	-3.3%	?
CC1=C(C(=O)Nc2ccc(C)cc2C)C(c2cc(Br)ccc2F)n2ncc(C(=O)Nc3ccc(C)cc3)c2N1 (centres undefined)	i	i	2.93µM*	?	?	.	.	.	.	.
COc1ccc2nc(NC(=O)c3nc(S(=O)(=O)Cc4ccccc4)ncc3Cl)sc2c1	?	i	9.27µM*	5.62µM*	2.99µM*	.	.	.	.	.
O=c1[nH]c(=O)n([C@H]2C[C@@H](O)[C@@H](CO)O2)cc1I	3.2%	.	.	.	.	.	.	.	.	.
CCc1cc2cc(OC)c(OC)cc2c(Cc2ccccc2)n1	.	i	.	.	.	.	.	.	.	.
COc1ccc(NC(=O)CSc2nc(-c3cccs3)cc(C(F)(F)F)n2)cc1OC	1.9%	i	-13.9%	?	4.22µM*	.	.	.	.	.
Cc1ccc2[nH]c(CSc3nnc(COc4ccccc4C)n3C)cc(=O)c2c1	i	i	-14.2%	?	13.4µM*	?	?	-6.8%	?	-22.6%
